# Hits are enriched below; roughly 5.8% of the tested compounds scored in any of these assays.
# KB-V1 cytotox = kills drug-selected multidrug resistant KB-V1 cells; hit rate 3.4% among 400,000; Potency, µM (titrated, usually from 46.1 µM), usual class: cytotoxic; KB-V1 MDR cells viability, CellTiter-Glo, 72 h; further: on the % scale 0 is the no-effect control and ±100 the full control effect; nearly all actives have a fitted effect of over 60% in size
#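 Cells of the MDR subline KB-V1 are plated, dosed with compound at multiple concentrations, and incubated 72 h at 37 degrees C; CellTiter-Glo is then added and luminescence read after 10 min.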
# 12-LOX inh = ALOX12 (human) lipoxygenase inhibition. Potency, µM (titrated, usually from 108 µM), inactives show at the highest dose activity change, negative = inhibition, most hits filed as inhibitors. P18054. purified 12hLO, xylenol orange hydroperoxide absorbance. hit rate 1.1% among 580,000; further: on the % scale 0 is the no-effect control and ±100 the full control effect
# Target sequence (P18054 whole entry, looked up): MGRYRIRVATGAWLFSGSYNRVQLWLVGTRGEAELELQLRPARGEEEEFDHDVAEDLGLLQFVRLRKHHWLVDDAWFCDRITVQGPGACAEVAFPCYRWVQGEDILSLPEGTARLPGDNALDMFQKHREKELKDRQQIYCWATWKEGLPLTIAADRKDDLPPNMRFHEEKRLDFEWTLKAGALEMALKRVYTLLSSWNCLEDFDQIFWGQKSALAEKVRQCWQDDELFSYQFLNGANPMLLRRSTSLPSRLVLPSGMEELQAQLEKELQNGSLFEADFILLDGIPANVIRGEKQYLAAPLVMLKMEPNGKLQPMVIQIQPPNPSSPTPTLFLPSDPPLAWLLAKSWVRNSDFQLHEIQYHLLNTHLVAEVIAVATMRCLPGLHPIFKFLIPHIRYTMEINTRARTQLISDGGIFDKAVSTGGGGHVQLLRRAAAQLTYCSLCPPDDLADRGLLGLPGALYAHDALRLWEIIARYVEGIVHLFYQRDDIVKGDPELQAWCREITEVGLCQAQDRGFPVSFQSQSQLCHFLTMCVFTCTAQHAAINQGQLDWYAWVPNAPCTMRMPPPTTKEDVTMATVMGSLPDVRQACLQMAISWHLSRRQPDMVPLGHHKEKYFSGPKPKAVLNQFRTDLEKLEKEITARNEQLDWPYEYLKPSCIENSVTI
#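 Purified human 12hLO (150 nM final) in 25 mM Hepes, 0.01% Triton X-100, pH 7.0 was preincubated 15 min at room temperature with compound. Then 40 uM arachidonic acid was added, 30 min. Hydroperoxide was read by Fe-XO absorbance ratio 573/405 nm.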
# PINK1 expr mod = PINK1 expression modulation | PINK1 immunofluorescence, high-content cytometry, 24 h | Potency, µM (titrated, usually from 76.6 µM), for inactives: at the highest dose activation (PINK1 increase), hits mostly activators | hit rate 0.2% among 410,000; active means well fitted activation curve with a large enough effect; inconclusive means small, poorly fitted or top-dose-only effect; cell line not stated here; further: % of control where 0% means no effect; nearly all actives have a fitted effect of over 65% in size
#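 Decision-based qHTS: stable cells, 24 h exposure to five compound concentrations, CCCP as control. Fixed cells stained for PINK1 plus nuclear, mitochondrial and cell markers, cytometer read.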
# SW480 rereplic = DNA re-replication induction in SW480 cells; SW480 DNA re-replication, Hoechst DNA content imaging, 48 h; Potency, µM (highest dose often 46.1 µM), inactives show at the highest dose re-replication activation, most hits filed as activators; hit rate 1.8% among 340,000; further: % of control where 0% means no effect; nearly all actives have a fitted effect of over 55% in size
#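 Treated cells incubate 48 hr (37 C, 5% CO2), are stained 40 min with Hoechst, and nuclear fluorescence is enumerated; a rise in nuclei with high DNA signal marks re-replication.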
# MCF10A rerep = DNA re-replication induction in MCF 10a cells. MCF 10A DNA re-replication, Hoechst nuclear intensity, 48 h. AID 624296. hit rate 2.9% among 350,000. Potency, µM (top dose mostly 46.1 µM), for inactives: at the highest dose activity, positive = re-replication, actives largely listed as activators; further: % of control where 0% means no effect; nearly all actives have a fitted effect of over 50% in size
# KB-3-1 cytotox = KB-3-1 parental cell cytotoxicity; KB-3-1 viability, CellTiter-Glo ATP luminescence, 72 h; Potency, µM (top dose mostly 46.1 µM), most hits filed as cytotoxic; hit rate 1.4% among 400,000; AID 1347075; further: on the % scale 0 is the no-effect control and ±100 the full control effect; nearly all actives have a fitted effect of over 60% in size
#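 Parental KB-3-1 viability, qHTS format: 72 h compound exposure, 37 °C; CellTiter-Glo; media-only wells and DMSO plates as controls; concentration-effect fits on corrected data.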
# Numbers without * were called inactive; i = inactive; u = inconclusive; x = no result shown; [ ] = remark or other dose. Unless noted, the call rests on the fitted dose curve; in most records, active means well fitted curve in the direction sought with a large enough effect; inconclusive means small, poorly fitted or top-dose-only effect, or another doubt; inactive means no such curve, though single readings can be large; an effect the other way counts as inactive or inconclusive. Potency means the concentration at half of the fitted maximal effect.
SMILES,KB-V1 cytotox,12-LOX inh,PINK1 expr mod,SW480 rereplic,MCF10A rerep,KB-3-1 cytotox
CN(C)CCNCc1ccc(-c2ccccc2)o1,x,9%,x,x,x,x
CC(C)n1nc(C(=O)N2CCCc3ccccc32)c2ccccc2c1=O,x,0%,x,x,x,x
CC(C)[C@@H]1Cc2[nH]c(=S)[nH]c(=O)c2[C@H](CCc2ccccc2)O1,i,45µM*,-1%,x,x,i
COc1ccc(NC(=S)NC(=O)c2ccc3c(c2)OCCO3)cc1,i,7.1µM*,12%,-7%,2%,i
COc1ccc(NC(=O)C(NC(=O)Cc2cccs2)c2ccccc2)cc1 (stereo unspecified),12µM*,-22%,18%,-1%,14%,i
O=C(Nc1ncc(Cc2ccc(SC(F)F)cc2)s1)c1ccccc1,2.1µM*,-1%,11%,6.5µM*,u,1.5µM*
CCN(Cc1ccccc1)S(=O)(=O)c1cc(C(=O)Nc2cc(Cl)cc(Cl)c2)ccc1F,x,-29%,45µM*,x,x,x
COC/C=C/C1=CC2=CC(=O)C(C)(OC(=O)C3CCCC3)C(=O)C2=CO1 (stereo unspecified),u,22µM*,1%,u,6%,i
CCCC(=O)c1cc(O)c(O)cc1O,x,1.6µM*,x,x,x,x
CCCCCCc1nc2ccccc2c(=O)n1NC(=O)c1c(O)c2c(n(CC(C)C)c1=O)CCCC2,18µM*,-16%,u,17%,22%,21µM*
CCCOc1cccc(C(=O)NC(=S)Nc2ccccc2)c1,i,16µM*,3%,u,-1%,i
O=C(NCc1nnc(SCc2ccccc2)n1-c1ccccc1)C12CC3CC(CC(C3)C1)C2,u,28%,u,1%,0%,i
COc1cccc(NC(=O)Nc2ccccc2SC)c1,i,-5%,2%,2%,6%,i
COc1ccc(Nc2nc(N)c(C(=O)c3ccc(F)cc3)s2)cc1,1.3µM*,u,2%,4.1µM*,2.6µM*,u
CCOc1cc(C)ccc1OCc1nnc(SCC(=O)NC2CCCCC2)n1C,x,15%,x,x,x,x
COCCNC(=O)c1cccc(Nc2nc(-c3ccccc3)c3cc(Cl)ccc3n2)c1,u,-29%,4%,u,2.6µM*,15µM*
CCc1ccc(-c2cc(C(F)(F)F)on2)cc1S(=O)(=O)Nc1cc(OC)c(OC)c(OC)c1,x,-17%,x,x,x,x
Cc1ccc(NC(=O)c2ncoc2-c2cccs2)cc1F,x,1%,x,x,x,x
Cc1ccccc1CNc1ncnc2c1ncn2C1OC(CO)C(O)C1O (stereo unspecified),x,x,x,-3%,13%,x
COc1ccc(NC(=O)C2CCCN(c3ncccn3)C2)cc1 (stereo unspecified),i,17%,-1%,-29%,-25%,i
CC(C)C(=O)Nc1ccc(-c2nnc(-c3ccccc3)o2)cc1,i,-1%,u,4%,2%,i
COc1ccc(C(=O)C(OC(=O)c2ccccc2)c2ccccc2)cc1 (stereo unspecified),13µM*,-19%,4%,9%,6%,i
ClCCn1cnc2c(SCc3ccccc3)ncnc21,6.5µM*,1%,2%,u,16%,4.1µM*
CCCCC(=NCCc1c(C)[nH]c2ccccc12)C1=C(O)CC(c2ccccc2)CC1=O (stereo unspecified),9.2µM*,-6%,2%,10µM*,8.2µM*,13µM*
Cc1ccccc1OCc1nc(-c2ccc(NC(=O)c3ccc4c(c3)OCO4)cc2)no1,u,65%,-1%,u,21µM*,i
Cc1ccc(CN(CCc2ccccc2)C(=O)c2ccc(C#N)cc2)s1,x,-3%,x,x,x,x
CCn1c2ccccc2c2cc(NC(=O)CSc3nnc(-c4cccc(F)c4)o3)ccc21,12µM*,76%,1%,u,5.2µM*,7.3µM*
CC(=O)OC1c2c(ccc3ccc(=O)oc23)OC(C)(C)C1OC(=O)CC(C)C (stereo unspecified),12µM*,22%,2%,-7%,4%,i
COc1cccc(C(=O)N2CCN(C(=O)c3cccc4ccccc34)CC2)c1OC,i,-15%,-3%,-4%,-5%,i
CCOc1ccc(N2Cc3ccccc3C2)cc1,u,-3%[57.4 µM],-1%,4%,6%,i
